From PubChem BioAssay (NCI)
This is part of a sample that, as a whole, favours compounds with a hit. Of some 83,000 tested, about 20% had one in any assay.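 Interpretation: 100, growth as untreated; towards 0, rising growth inhibition; 0, no net growth; 0 to -100, cell death. Compounds scoring below 10 were considered active.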 Values without a mark were called inactive. Active and inactive are the calls of the source.

Key:
Assay in all cases: NCI-60 one-dose screen, 48 h (100 = growth as untreated, 0 = no growth, -100 = all killed)
Details in all cases: 10 µM unless noted
NCI-H23 lung = test system: NCI-H23 lung
NCI-H226 lung = test system: NCI-H226 lung
NCI-H322M lung = test system: NCI-H322M lung
HOP-62 NSCLC = test system: HOP-62 NSCLC
NCI-H460 lung = test system: NCI-H460 lung
NCI-H522 lung = test system: NCI-H522 lung
A549/ATCC NSCLC = test system: A549/ATCC NSCLC
786-0 renal = test system: 786-0 renal
COLO 205 colon = test system: COLO 205 colon
HOP-92 NSCLC = test system: HOP-92 NSCLC

| SMILES | growth (NCI-H23 lung) | growth (NCI-H226 lung) | growth (NCI-H322M lung) | growth (HOP-62 NSCLC) | growth (NCI-H460 lung) | growth (NCI-H522 lung) | growth (A549/ATCC NSCLC) | growth (786-0 renal) | growth (COLO 205 colon) | growth (HOP-92 NSCLC) |
| --- | --- | --- | --- | --- | --- | --- | --- | --- | --- | --- |
| O=C(Nc1ccccc1O)c1ccc(CNC(=O)c2sccc2Nc2ccnc(C(F)(F)F)c2)cc1 | 51.7% | 54.8% | 51% | 65.6% | 42% | 7.48% (active) | 66.5% | 60.4% | 73.3% |  |
| COC(=O)c1c(C)nc(C)c2c1C(=O)C(Br)=C(NCc1ccccc1)C2=O | 5.25% (active) | 71% | 31.4% | 87.1% | 11.7% | 22% | 18.2% | 51.6% | -11.8% (active) |  |
| COc1ccc(C2CC(c3ccc(Nc4nc(Nc5ccccc5)nc(Nc5ccccc5)n4)cc3)=NN2C(C)=O)cc1 (stereo not drawn) | 97.4% | 98.1% | 107% | 95.2% | 116% | 88.7% | 88.1% | 88.5% | 111% |  |
| Nc1c(C(=O)Nc2ccccc2C(F)(F)F)sc2nc3c(cc12)CCC3 | 95.7% | 82.6% | 87.5% | 88.6% | 105% | 85.7% | 90.4% | 93% | 115% | 96.6% |
| C#Cc1c2c(c(OC)c3c1OCO3)[C@H]([C@H]1OC(=O)c3c1ccc(OC)c3OC)N(C)CC2 | 86% | 98% | 94% | 71.8% | 96% | 60.3% | 65.5% | 95.4% | 79.7% |  |
| Cc1ccc2c(Cn3cc(CSc4nc5ccccc5o4)nn3)cc(=O)oc2c1 | 96.1% | 110% | 104% | 105% | 110% | 97.6% | 105% | 105% | 111% | 110% |
| CSc1nnc(-c2cc3c([nH]c4ccccc43)c(-c3cccc(O)c3)n2)n1-c1ccccc1 | 55.1% | 51.6% | 43.3% | 47.6% | 12.1% | -15% (active) | 46.1% | 24.1% | 85.3% |  |
| CCOCCNC1=C(Cl)C(=O)c2ccccc2C1=O | 80.7% | 121% | 108% | 110% | 94.9% | 82.9% | 101% | 105% | 130% |  |
| N#CC(C#N)N=Nc1ccc(Br)cc1 | 24.6% | 79% | 100% | 80.1% | 95.8% | 7.59% (active) | 83.5% | 35.4% | -28.7% (active) |  |
| O=C(/C=C(/C=C/c1ccc2[nH]ccc2c1)OB(F)F)/C=C/c1ccc2[nH]ccc2c1 | -26.6% (active) | -59.5% (active) | 27.5% | -16.5% (active) | 0.421% (active) | -68.5% (active) | -53.6% (active) | -57.1% (active) | -38.4% (active) | 4.49% (active) |
| Cc1c[n+](Cc2ccc3ccccc3c2)cn1Cc1ccc2ccccc2c1 | 27.7% | 31.8% | 65.7% | 33.2% | 21.9% | -17.9% (active) | 60.5% | 41% | -78.7% (active) | -20.9% (active) |
| CSc1nc2ccccc2cc1/C=[N+](\[O-])c1ccccc1 | 70% | 73.9% | 85.7% | 67.9% | 92.1% | 82.4% | 97.6% | 74.6% | 103% |  |
| C#CCOc1cccc(Nc2ncnc3cc(NC(=O)C=C)ccc23)c1 | 30.3% | 62.3% | 50.3% | 40.4% | 16.1% | -17.5% (active) | 29.7% | 7.49% (active) | 17.3% | 12.3% |
| OCCn1cc(-c2nc(-c3c[nH]c4ncccc34)cs2)c2cc(F)ccc21 | 76.2% | 48.4% | 66.3% | 71.9% | 65.7% | 45.5% | 63% | 81.9% | 66.4% | 52.3% |
| O=C(CN1CCCCC1)Nc1nc(-c2cc3ccccc3oc2=O)cs1 | 109% | 88.3% | 93.9% | 96.2% | 103% | 93.6% | 102% | 95.4% | 116% |  |
| O=C1C(Cl)=C(NCCCCCCNC2=C(Cl)C(=O)c3ccccc3C2=O)C(=O)c2ccccc21 | 61.8% | 102% | 92.2% | 112% | 94.8% | 90.7% | 102% | 114% | 86.2% |  |
| CCOC(=O)Cc1cnc(N/N=C(\C)c2cc3ccccc3o2)s1 | 86.5% | 80.5% | 93.6% | 68% |  | 42% | 91.5% | 97.3% | 108% | 86.9% |
| Cc1nc2sc(C(=O)Nc3cccc(Br)c3)c(N)c2cc1C(O)c1ccccc1 (stereo not drawn) | 25.1% | 61.7% | 61% | 47.5% | 4.9% (active) | 9.66% (active) | 20.4% | 36.2% | 16.6% |  |
